# Measurements taken from ChEMBL document CHEMBL1961873, “Compounds: GSK PKIS; Assays: Nanosyn kinase panel” (2012).
# Columns and labels:
# [1] = molecular target: Tyrosine-protein kinase CSK (Homo sapiens) (UniProt P41240); details: at 1 µM;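 further: each value is an averaged inhibition reading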
# [2] = molecular target: T1, Discoidin domain-containing receptor 2 (Homo sapiens) (UniProt Q16832); details: at 0.1 µM
# T1 sequence (whole entry): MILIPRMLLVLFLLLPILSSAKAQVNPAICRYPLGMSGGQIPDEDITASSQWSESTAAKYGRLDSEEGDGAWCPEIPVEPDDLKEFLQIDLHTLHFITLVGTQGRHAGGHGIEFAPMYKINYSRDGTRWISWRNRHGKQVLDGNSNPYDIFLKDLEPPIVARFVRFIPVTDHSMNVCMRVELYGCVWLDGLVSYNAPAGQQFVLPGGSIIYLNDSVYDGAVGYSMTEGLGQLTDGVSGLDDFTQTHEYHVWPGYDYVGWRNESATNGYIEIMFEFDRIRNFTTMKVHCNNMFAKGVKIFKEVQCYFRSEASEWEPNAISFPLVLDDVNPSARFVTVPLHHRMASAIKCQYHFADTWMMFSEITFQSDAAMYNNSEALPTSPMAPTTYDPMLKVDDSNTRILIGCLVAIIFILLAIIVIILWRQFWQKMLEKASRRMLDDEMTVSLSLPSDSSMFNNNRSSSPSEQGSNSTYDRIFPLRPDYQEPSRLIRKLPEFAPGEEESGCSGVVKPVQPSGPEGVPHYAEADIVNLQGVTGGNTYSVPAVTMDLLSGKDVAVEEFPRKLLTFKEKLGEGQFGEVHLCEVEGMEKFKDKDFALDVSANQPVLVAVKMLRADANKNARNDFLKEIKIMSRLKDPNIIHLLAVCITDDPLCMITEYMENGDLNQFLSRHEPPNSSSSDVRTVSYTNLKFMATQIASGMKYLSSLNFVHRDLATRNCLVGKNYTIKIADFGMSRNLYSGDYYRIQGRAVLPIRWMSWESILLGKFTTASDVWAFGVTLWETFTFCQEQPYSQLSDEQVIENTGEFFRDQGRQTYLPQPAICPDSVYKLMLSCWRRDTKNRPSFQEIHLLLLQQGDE
# [3] = molecular target: T1, Discoidin domain-containing receptor 2 (Homo sapiens); details: at 1 µM
# [4] = molecular target: Epidermal growth factor receptor (Homo sapiens) (UniProt P00533); details: at 0.1 µM
# Chain of Epidermal growth factor receptor (Homo sapiens) (P00533 whole entry): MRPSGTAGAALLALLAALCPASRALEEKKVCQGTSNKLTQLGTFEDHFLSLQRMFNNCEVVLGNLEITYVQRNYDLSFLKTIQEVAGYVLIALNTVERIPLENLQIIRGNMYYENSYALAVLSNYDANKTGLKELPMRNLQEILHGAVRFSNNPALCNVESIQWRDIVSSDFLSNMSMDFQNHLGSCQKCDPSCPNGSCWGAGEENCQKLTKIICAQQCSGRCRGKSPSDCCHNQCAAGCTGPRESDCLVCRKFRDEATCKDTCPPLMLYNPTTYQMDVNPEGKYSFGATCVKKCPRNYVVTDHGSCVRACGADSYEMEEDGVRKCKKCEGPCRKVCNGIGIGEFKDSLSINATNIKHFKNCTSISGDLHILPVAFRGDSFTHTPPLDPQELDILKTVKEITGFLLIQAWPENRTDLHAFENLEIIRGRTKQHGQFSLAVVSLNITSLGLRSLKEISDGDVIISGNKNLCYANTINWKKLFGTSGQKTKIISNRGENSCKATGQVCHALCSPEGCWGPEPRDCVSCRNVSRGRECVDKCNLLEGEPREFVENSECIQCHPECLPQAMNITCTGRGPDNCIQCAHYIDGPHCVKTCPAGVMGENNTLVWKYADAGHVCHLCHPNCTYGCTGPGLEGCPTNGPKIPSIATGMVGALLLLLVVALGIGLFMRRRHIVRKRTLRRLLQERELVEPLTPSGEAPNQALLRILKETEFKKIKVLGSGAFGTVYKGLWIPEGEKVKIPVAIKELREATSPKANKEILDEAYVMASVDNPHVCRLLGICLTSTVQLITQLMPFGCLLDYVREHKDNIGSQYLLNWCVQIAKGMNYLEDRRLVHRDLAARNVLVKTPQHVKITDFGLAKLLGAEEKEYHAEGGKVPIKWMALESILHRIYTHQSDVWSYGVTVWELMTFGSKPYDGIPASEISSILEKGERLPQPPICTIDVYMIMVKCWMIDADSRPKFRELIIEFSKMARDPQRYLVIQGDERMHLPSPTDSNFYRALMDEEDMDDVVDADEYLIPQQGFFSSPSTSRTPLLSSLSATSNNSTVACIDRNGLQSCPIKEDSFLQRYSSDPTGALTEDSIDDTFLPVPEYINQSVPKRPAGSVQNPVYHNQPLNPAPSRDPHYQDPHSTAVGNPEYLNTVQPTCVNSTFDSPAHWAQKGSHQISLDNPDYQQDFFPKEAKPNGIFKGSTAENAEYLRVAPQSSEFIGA
# [5] = molecular target: Epidermal growth factor receptor (Homo sapiens) (UniProt P00533); details: at 1 µM
# [6] = system: Epidermal growth factor receptor (Homo sapiens), P00533 [L858R]; details: at 0.1 µM
# Chain of Epidermal growth factor receptor (Homo sapiens), P00533 [L858R] (P00533 whole entry L858R): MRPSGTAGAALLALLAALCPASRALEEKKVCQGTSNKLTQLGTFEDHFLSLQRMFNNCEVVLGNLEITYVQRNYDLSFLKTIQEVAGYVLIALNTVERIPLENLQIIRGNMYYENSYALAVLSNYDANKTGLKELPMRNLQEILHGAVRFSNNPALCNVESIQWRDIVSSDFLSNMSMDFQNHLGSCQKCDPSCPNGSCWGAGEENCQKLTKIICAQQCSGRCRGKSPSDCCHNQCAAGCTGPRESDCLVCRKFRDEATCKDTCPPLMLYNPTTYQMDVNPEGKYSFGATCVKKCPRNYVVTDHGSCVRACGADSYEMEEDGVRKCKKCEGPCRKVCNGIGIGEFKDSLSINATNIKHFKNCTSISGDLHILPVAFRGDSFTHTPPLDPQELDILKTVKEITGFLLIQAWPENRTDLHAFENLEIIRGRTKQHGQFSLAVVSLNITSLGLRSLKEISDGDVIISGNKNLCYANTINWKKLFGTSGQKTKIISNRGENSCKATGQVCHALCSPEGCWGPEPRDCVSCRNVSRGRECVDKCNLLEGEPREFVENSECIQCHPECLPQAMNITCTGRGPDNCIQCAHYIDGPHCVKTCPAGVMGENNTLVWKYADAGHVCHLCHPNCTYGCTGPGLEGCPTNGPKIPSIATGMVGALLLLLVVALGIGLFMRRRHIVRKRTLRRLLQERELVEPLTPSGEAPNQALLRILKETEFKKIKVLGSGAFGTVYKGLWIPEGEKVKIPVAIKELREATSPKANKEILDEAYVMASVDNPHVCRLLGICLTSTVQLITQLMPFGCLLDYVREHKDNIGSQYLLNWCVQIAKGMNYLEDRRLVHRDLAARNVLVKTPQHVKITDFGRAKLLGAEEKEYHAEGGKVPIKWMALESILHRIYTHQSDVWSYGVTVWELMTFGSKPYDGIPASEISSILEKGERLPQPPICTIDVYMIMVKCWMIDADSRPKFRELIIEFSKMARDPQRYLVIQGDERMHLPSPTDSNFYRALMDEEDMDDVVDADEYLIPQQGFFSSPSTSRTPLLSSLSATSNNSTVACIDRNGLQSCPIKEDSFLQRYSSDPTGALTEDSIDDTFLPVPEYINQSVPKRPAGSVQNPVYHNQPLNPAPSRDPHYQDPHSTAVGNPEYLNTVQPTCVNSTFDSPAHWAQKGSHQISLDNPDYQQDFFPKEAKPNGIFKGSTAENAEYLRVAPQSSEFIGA
# [7] = system: Epidermal growth factor receptor (Homo sapiens), P00533 [L858R]; details: at 1 µM
# [8] = system: Epidermal growth factor receptor (Homo sapiens), P00533 [L861Q]; details: at 0.1 µM
# Chain of Epidermal growth factor receptor (Homo sapiens), P00533 [L861Q] (P00533 whole entry L861Q): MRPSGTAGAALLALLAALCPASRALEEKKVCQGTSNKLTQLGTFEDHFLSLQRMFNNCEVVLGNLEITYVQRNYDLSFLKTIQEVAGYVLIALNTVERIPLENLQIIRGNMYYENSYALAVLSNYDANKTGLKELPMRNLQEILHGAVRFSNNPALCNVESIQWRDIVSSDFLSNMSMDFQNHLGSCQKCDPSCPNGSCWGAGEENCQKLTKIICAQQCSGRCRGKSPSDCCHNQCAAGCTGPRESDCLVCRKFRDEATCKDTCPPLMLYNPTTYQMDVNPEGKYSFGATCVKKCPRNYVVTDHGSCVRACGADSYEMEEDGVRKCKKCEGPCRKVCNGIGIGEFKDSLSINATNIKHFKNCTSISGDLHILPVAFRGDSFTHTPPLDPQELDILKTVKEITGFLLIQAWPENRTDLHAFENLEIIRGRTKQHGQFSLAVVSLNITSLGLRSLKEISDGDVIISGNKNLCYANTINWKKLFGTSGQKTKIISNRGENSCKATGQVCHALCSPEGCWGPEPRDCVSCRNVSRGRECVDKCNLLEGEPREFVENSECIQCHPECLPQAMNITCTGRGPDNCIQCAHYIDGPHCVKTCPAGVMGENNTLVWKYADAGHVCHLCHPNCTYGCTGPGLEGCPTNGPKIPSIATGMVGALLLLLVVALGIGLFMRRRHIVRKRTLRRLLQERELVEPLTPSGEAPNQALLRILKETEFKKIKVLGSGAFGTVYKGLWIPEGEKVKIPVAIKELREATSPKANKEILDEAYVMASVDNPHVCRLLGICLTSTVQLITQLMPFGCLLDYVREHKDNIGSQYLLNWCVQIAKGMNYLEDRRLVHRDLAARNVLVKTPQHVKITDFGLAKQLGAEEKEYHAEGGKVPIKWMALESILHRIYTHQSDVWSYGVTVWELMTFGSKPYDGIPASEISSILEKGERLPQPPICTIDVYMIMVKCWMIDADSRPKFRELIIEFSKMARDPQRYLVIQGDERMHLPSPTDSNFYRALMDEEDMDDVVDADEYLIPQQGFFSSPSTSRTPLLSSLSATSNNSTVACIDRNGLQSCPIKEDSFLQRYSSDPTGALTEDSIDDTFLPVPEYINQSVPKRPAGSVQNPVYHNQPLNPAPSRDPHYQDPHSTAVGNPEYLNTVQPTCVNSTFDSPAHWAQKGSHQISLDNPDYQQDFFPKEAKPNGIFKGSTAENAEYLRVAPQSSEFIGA
# [9] = system: Epidermal growth factor receptor (Homo sapiens), P00533 [L861Q]; details: at 1 µM
# [10] = system: Epidermal growth factor receptor (Homo sapiens), P00533 [T790M]; details: at 0.1 µM
# Chain of Tyrosine-protein kinase CSK (Homo sapiens) (P41240 2-450 limits assumed): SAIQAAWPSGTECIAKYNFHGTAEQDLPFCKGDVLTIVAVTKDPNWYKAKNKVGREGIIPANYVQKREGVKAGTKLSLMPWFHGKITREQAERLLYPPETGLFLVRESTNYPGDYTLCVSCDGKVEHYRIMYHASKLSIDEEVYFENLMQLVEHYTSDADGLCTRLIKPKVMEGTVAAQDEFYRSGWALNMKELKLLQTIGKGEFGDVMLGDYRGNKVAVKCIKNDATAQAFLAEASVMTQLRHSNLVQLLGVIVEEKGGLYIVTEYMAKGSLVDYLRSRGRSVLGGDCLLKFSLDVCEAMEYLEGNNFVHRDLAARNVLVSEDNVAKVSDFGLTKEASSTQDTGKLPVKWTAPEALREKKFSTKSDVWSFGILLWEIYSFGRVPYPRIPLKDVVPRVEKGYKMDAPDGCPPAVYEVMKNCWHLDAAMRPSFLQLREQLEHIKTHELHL
SMILES,inhibition [1],inhibition [2],inhibition [3],inhibition [4],inhibition [5],inhibition [6],inhibition [7],inhibition [8],inhibition [9],inhibition [10]
Cc1ccc(NC(=O)CC2CC2)cc1-c1ccc(C(=O)NCC2CC2)cc1,5.95%,2.18%,5.56%,0.19%,2.75%,3.95%,4.15%,1.88%,4.52%,2.03%
CC(C)c1ccc2c(c1)NC(=O)/C2=N/Nc1ccc(S(N)(=O)=O)cc1,0.99%,0.55%,0.19%,1.14%,2.18%,-0.18%,-0.39%,-0.48%,-2.09%,-1.03%
N#Cc1cccc(Nc2nccc(-c3cnn4ncccc34)n2)c1,13.4%,2.63%,7.43%,1.1%,6.11%,4.18%,18.2%,4.53%,7.78%,2.36%
CN(C)CCCn1c(-c2nonc2N)nc2cnccc21,1.67%,1.29%,1.57%,9.72%,10.6%,3.98%,0.96%,3.25%,1.62%,2.09%
CCn1c(-c2nonc2N)nc2ccc(F)cc21,8.91%,0.92%,4.58%,12.1%,13.4%,4.05%,12.7%,4.88%,8.61%,3%
c1ccc(Nc2ncc(-c3ccccc3)o2)cc1,3.75%,2.39%,7.24%,4.96%,10.5%,4.87%,2.77%,2.75%,4.14%,2.39%
CN(C)C(=O)O[C@H]1CN[C@H](C#Cc2cc3ncnc(Nc4ccc(OCc5cccc(F)c5)c(Cl)c4)c3s2)C1,2.76%,1.62%,1.98%,,,,,,,
O=C1Nc2ccccc2/C1=C/Nc1ccc2[nH]c(=O)[nH]c2c1,9.18%,5.46%,8.62%,4.63%,7.94%,3.53%,6.79%,4.1%,6.47%,3.08%
CCCN1CCCC(c2ccc(Nc3nc(Nc4cc(F)ccc4C(N)=O)c4cc[nH]c4n3)c(OC)c2)C1 (centres undefined),4.58%,2.62%,4.82%,7.23%,38%,9.57%,37.5%,7.28%,28.4%,32%
C[C@@H](Oc1cc(-n2cnc3ccc(OCC4CCN(C)CC4)cc32)sc1C(N)=O)c1ccccc1C(F)(F)F,-1.36%,-1.18%,-4.23%,2.6%,9.98%,8.84%,42.5%,-0.46%,8.68%,-1.87%
Nc1nccc(C#Cc2cncnc2Nc2ccc(OCc3cccc(F)c3)c(Cl)c2)n1,3.09%,1.14%,4.7%,,,,,,,
CCS(=O)(=O)c1ccc(OC)c(Nc2ncc(-c3cccc(OC)c3)o2)c1,10.6%,3.76%,20%,1.96%,8.46%,6.95%,27.6%,4.06%,6.2%,1.83%
Cc1ccc2c(c1)/C(=N/Nc1ccc(S(N)(=O)=O)cc1)C(=O)N2,-6.97%,-0.42%,-0.71%,-0.37%,0.75%,-1.56%,-1.97%,-0.23%,-4.18%,-0.84%
CN(C)c1cc2c(Nc3ccc4c(cnn4Cc4ccccc4)c3)ncnc2cn1,27.6%,1.06%,3.09%,,,,,,,
C[C@@H](Oc1cc(-n2cnc3ccc(OC[C@@H](O)CO)cc32)sc1C(N)=O)c1ccccc1Cl,-0.52%,0.32%,0.79%,-0.06%,2.04%,-2.48%,1.14%,-1.31%,-2.45%,-3.45%
NC(=O)c1sc(-n2cnc3ccccc32)cc1OCc1ccccc1Br,2.18%,1.76%,1.6%,1.88%,0.93%,-0.06%,5%,1.71%,2.89%,1.26%
Cc1cc(O)cc(C)c1/C=C/c1cncc(C(=O)N(C)C)c1,7.46%,4%,6.51%,3.09%,6.63%,2.7%,3.1%,3.53%,2.99%,1.24%
NS(=O)(=O)c1cccc(Nc2cc(-c3ccc(F)cc3)n[nH]2)c1,6.86%,0.4%,2.6%,-0.56%,3.41%,1.69%,6.63%,2.18%,5.8%,2.62%
